Values joined by “and” are separate entries in the source; they are usually repeats but may differ in a detail not shown here. Equal entries are not always repeated.
Experiments:
Assay in all cases: growth AUC relative to DMSO control (median of replicates) (fraction); higher = more growth (less inhibition), active = hit call of the paper
Settings in all cases: 20 µM; 24 h;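 active = AUC reduced over 20% with Padj below 0.05 in at least 2 of 3 replicates; inactive = otherwise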
Coprococcus comes = system: Coprococcus comes
How it was run: (§1)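 Three biological replicates, each grown on a separate day, were combined as a median for every value. In each, a gut bacterial monoculture in mGAM started at OD600 0.05 and grew anaerobically at 37 °C with 20 µM compound (1% DMSO), with OD600 read hourly over 24 h. Area under the growth curve was normalised against the plate median of solvent-only wells, or against row and column medians on the industrial chemical plate, after the minimum OD was set to 0.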

Escherichia coli ED1a = system: Escherichia coli ED1a
How it was run: as §1

Escherichia coli IAI1 = system: Escherichia coli IAI1
How it was run: as §1

Eubacterium rectale = system: Eubacterium rectale
How it was run: as §1

[1] = system: Fusobacterium nucleatum subsp. animalis
How it was run: as §1

Lactobacillus gasseri = system: Lactobacillus gasseri
How it was run: as §1

Lactobacillus paracasei = system: Lactobacillus paracasei
How it was run: as §1

Odoribacter splanchnicus = system: Odoribacter splanchnicus
How it was run: as §1

[2] = system: Parabacteroides distasonis
How it was run: as §1

Parabacteroides merdae = system: Parabacteroides merdae
How it was run: as §1

Roseburia intestinalis = system: Roseburia intestinalis
How it was run: as §1

Streptococcus salivarius = system: Streptococcus salivarius
How it was run: as §1

Measured: growth AUC

O=[N+]([O-])NC1=NCOCN1Cc1cnc(Cl)s1
inactive: Coprococcus comes 0.971 | Escherichia coli ED1a 0.992 | Escherichia coli IAI1 0.997 | Eubacterium rectale 1.1 | [1] 1.15 | Lactobacillus gasseri 0.809 | Lactobacillus paracasei 0.988 | Odoribacter splanchnicus 1.04 | [2] 1.01 | Parabacteroides merdae 0.965 | Roseburia intestinalis 0.941 | Streptococcus salivarius 0.85

CCCCOC(=O)N(C)SN(C)C(=O)Oc1cccc2c1OC(C)(C)C2
inactive: Coprococcus comes 1 | Escherichia coli ED1a 1.07 | Escherichia coli IAI1 1.01 | Eubacterium rectale 1.2 | [1] 0.942 | Lactobacillus gasseri 0.966 | Lactobacillus paracasei 1.05 | Odoribacter splanchnicus 1.03 | [2] 1.03 | Parabacteroides merdae 1.01 | Roseburia intestinalis 0.992 | Streptococcus salivarius 1.02

O=C1OCC2C1C1(Cl)C(Cl)=C(Cl)C2(Cl)C1(Cl)Cl (stereo unspecified)
inactive: Coprococcus comes 1.01 | Escherichia coli ED1a 0.979 | Escherichia coli IAI1 1.01 | Eubacterium rectale 1.07 | [1] 0.925 | Lactobacillus gasseri 0.927 | Lactobacillus paracasei 0.991 | Odoribacter splanchnicus 1.09 | [2] 1.07 | Parabacteroides merdae 0.987 | Roseburia intestinalis 0.975 | Streptococcus salivarius 0.986

CCOc1nc(NC)nc(NC(=O)NS(=O)(=O)c2ccccc2C(=O)OC)n1
inactive: Coprococcus comes 0.996 | Escherichia coli ED1a 1.02 | Escherichia coli IAI1 1.02 | Eubacterium rectale 0.974 | [1] 1.04 | Lactobacillus gasseri 1.23 | Lactobacillus paracasei 1.04 | Odoribacter splanchnicus 1.04 | [2] 1.05 | Parabacteroides merdae 1.03 | Roseburia intestinalis 0.992 | Streptococcus salivarius 1.03

COC(=O)NC(=S)Nc1ccccc1NC(=S)NC(=O)OC
inactive: Coprococcus comes 0.93 | Escherichia coli ED1a 0.995 | Escherichia coli IAI1 0.996 | Eubacterium rectale 1.14 | [1] 1.12 | Lactobacillus gasseri 0.835 | Lactobacillus paracasei 1.01 | Odoribacter splanchnicus 1.05 | [2] 0.944 | Parabacteroides merdae 1.03 | Roseburia intestinalis 0.979 | Streptococcus salivarius 0.98

CCOP(=S)(OCC)Oc1nc(Cl)c(Cl)cc1Cl
inactive: Coprococcus comes 0.995 | Escherichia coli ED1a 1.02 | Escherichia coli IAI1 1.01 | Eubacterium rectale 1.11 | [1] 0.982 | Lactobacillus gasseri 0.992 | Lactobacillus paracasei 0.993 | Odoribacter splanchnicus 1 | [2] 0.963 | Parabacteroides merdae 0.96 | Roseburia intestinalis 1.01 | Streptococcus salivarius 1.06

CCOP(=S)(OCC)Oc1cc(C)nc(N(CC)CC)n1
inactive: Coprococcus comes 1.03 | Escherichia coli ED1a 0.996 | Escherichia coli IAI1 0.994 | Eubacterium rectale 0.969 | [1] 1.01 | Lactobacillus gasseri 1.02 | Lactobacillus paracasei 1.02 | Odoribacter splanchnicus 1.08 | [2] 0.845 | Parabacteroides merdae 0.963 | Roseburia intestinalis 0.941 | Streptococcus salivarius 1

CC(=O)O.CC(=O)O.CC(=O)O.NC(N)=NCCCCCCCCNCCCCCCCCN=C(N)N
active: Coprococcus comes 0.0653 | Eubacterium rectale 0.0201 | Odoribacter splanchnicus 0.0272 | [2] 0.213 | Parabacteroides merdae 0.025 | Roseburia intestinalis 0.029 | Streptococcus salivarius 0.454
inactive: Escherichia coli ED1a 0.966 | Escherichia coli IAI1 0.822 | [1] 0.729 | Lactobacillus gasseri 0.89 | Lactobacillus paracasei 0.834

O=C1C[C@@H]2OCC=C3CN4CC[C@]56c7ccccc7N1[C@H]5[C@H]2[C@H]3C[C@H]46
inactive: Coprococcus comes 0.984 | Escherichia coli ED1a 0.973 | Escherichia coli IAI1 0.985 | Eubacterium rectale 1 | [1] 0.909 | Lactobacillus gasseri 0.928 | Lactobacillus paracasei 1.09 | Odoribacter splanchnicus 1.08 | [2] 0.988 | Parabacteroides merdae 0.967 | Roseburia intestinalis 0.998 | Streptococcus salivarius 0.968

CC1=C(C(=O)Nc2ccccc2)S(=O)(=O)CCO1
inactive: Coprococcus comes 0.986 | Escherichia coli ED1a 1.02 | Escherichia coli IAI1 0.994 | Eubacterium rectale 0.985 | [1] 0.959 | Lactobacillus gasseri 0.998 | Lactobacillus paracasei 0.981 | Odoribacter splanchnicus 0.962 | [2] 0.975 | Parabacteroides merdae 1 | Roseburia intestinalis 0.989 | Streptococcus salivarius 0.979

CC(=NC#N)N(C)Cc1ccc(Cl)nc1
inactive: Coprococcus comes 1.06 and 0.993 | Escherichia coli ED1a 0.994 and 1 | Escherichia coli IAI1 0.982 and 1.08 | Eubacterium rectale 0.908 and 0.994 | [1] 0.987 and 0.952 | Lactobacillus gasseri 0.985 and 1.03 | Lactobacillus paracasei 1.03 and 0.987 | Odoribacter splanchnicus 1.04 and 1.02 | [2] 1.02 and 1 | Parabacteroides merdae 1.04 and 0.98 | Roseburia intestinalis 0.956 and 1.02 | Streptococcus salivarius 1.05 and 1.06

[Cl][Sn]([c]1ccccc1)([c]1ccccc1)[c]1ccccc1
inactive: Escherichia coli ED1a 0.981 | Escherichia coli IAI1 0.964 | [1] 0.897 | Lactobacillus gasseri 0.383 | Lactobacillus paracasei 0.83 | Streptococcus salivarius 0.859
active: Coprococcus comes 0.0492 | Eubacterium rectale 0.0221 | Odoribacter splanchnicus 0.0358 | [2] 0.048 | Parabacteroides merdae 0.0101 | Roseburia intestinalis 0.0424

COc1ccc(/C(=C/C(=O)N2CCOCC2)c2ccc(F)cc2)cc1OC
inactive: Coprococcus comes 1.02 | Escherichia coli ED1a 0.974 | Escherichia coli IAI1 1.01 | Eubacterium rectale 0.966 | [1] 0.955 | Lactobacillus gasseri 0.971 | Lactobacillus paracasei 0.976 | Odoribacter splanchnicus 1.06 | [2] 1.01 | Parabacteroides merdae 1.02 | Roseburia intestinalis 0.975 | Streptococcus salivarius 1.04

CC1=C(C(=O)Nc2ccccc2)SCCO1
inactive: Coprococcus comes 0.998 | Escherichia coli ED1a 1 | Escherichia coli IAI1 1.04 | Eubacterium rectale 1.06 | [1] 1.09 | Lactobacillus gasseri 0.993 | Lactobacillus paracasei 1.04 | Odoribacter splanchnicus 0.985 | [2] 1 | Parabacteroides merdae 1.01 | Roseburia intestinalis 1.08 | Streptococcus salivarius 1.08

CC[C@H](C)[C@H]1O[C@]2(C=C[C@@H]1C)C[C@@H]1C[C@@H](C/C=C(\C)[C@@H](O[C@H]3C[C@H](OC)[C@@H](O[C@H]4C[C@H](OC)[C@@H](NC)[C@H](C)O4)[C@H](C)O3)[C@@H](C)/C=C/C=C3\CO[C@@H]4[C@H](O)C(C)=C[C@@H](C(=O)O1)[C@]34O)O2.O=C(O)c1ccccc1
active: Coprococcus comes 0.156 | Lactobacillus gasseri 0.714 | [2] 0.0402 | Parabacteroides merdae 0.345 | Roseburia intestinalis 0.0307 | Streptococcus salivarius 0.798
inactive: Escherichia coli ED1a 0.974 | Escherichia coli IAI1 0.95 | Eubacterium rectale 0.865 | [1] 0.758 | Lactobacillus paracasei 0.597 | Odoribacter splanchnicus 1.06

Oc1cc(Cl)cc(Cl)c1
inactive: Coprococcus comes 1.02 | Escherichia coli ED1a 1 | Escherichia coli IAI1 1.02 | Eubacterium rectale 1.08 | [1] 1.1 | Lactobacillus gasseri 1.08 | Lactobacillus paracasei 0.957 | Odoribacter splanchnicus 1.03 | [2] 0.997 | Parabacteroides merdae 0.973 | Roseburia intestinalis 1.01 | Streptococcus salivarius 1

CNC(=O)ON=C(C)C(C)SC (stereo unspecified)
inactive: Coprococcus comes 0.972 | Escherichia coli ED1a 1.03 | Escherichia coli IAI1 1.02 | Eubacterium rectale 1.12 | [1] 1.07 | Lactobacillus gasseri 0.89 | Lactobacillus paracasei 0.803 | Odoribacter splanchnicus 0.91 | [2] 0.943 | Parabacteroides merdae 0.915 | Roseburia intestinalis 0.949 | Streptococcus salivarius 0.924

C[n+]1ccc(-c2cc[n+](C)cc2)cc1.O.[Cl-].[Cl-]
inactive: Coprococcus comes 0.98 | Escherichia coli ED1a 1.03 | Escherichia coli IAI1 0.991 | Eubacterium rectale 0.963 | [1] 0.937 | Lactobacillus gasseri 1.05 | Lactobacillus paracasei 1.01 | Odoribacter splanchnicus 0.873 | [2] 0.997 | Parabacteroides merdae 0.954 | Roseburia intestinalis 1 | Streptococcus salivarius 0.982

CC(C)C(C(=O)OC(C#N)c1cccc(Oc2ccccc2)c1)c1ccc(OC(F)F)cc1 (stereo unspecified)
inactive: Coprococcus comes 1.02 | Escherichia coli ED1a 0.998 | Escherichia coli IAI1 0.979 | Eubacterium rectale 0.848 | [1] 0.968 | Lactobacillus gasseri 1.01 | Lactobacillus paracasei 1.02 | Odoribacter splanchnicus 1.07 | [2] 0.983 | Parabacteroides merdae 0.971 | Roseburia intestinalis 0.977 | Streptococcus salivarius 0.993

CON(C)C(=O)Nc1ccc(Br)cc1
inactive: Coprococcus comes 1.05 | Escherichia coli ED1a 1.02 | Escherichia coli IAI1 1 | Eubacterium rectale 1.02 | [1] 1.07 | Lactobacillus gasseri 1.15 | Lactobacillus paracasei 1.02 | Odoribacter splanchnicus 1.01 | [2] 0.983 | Parabacteroides merdae 1.01 | Roseburia intestinalis 1.06 | Streptococcus salivarius 0.999

O=C(NC(=O)c1c(F)cccc1F)Nc1cc(Cl)c(Oc2ncc(C(F)(F)F)cc2Cl)c(Cl)c1
inactive: Coprococcus comes 1.02 | Escherichia coli ED1a 1.02 | Escherichia coli IAI1 0.991 | Eubacterium rectale 1.01 | [1] 1.02 | Lactobacillus gasseri 1.16 | Lactobacillus paracasei 1.02 | Odoribacter splanchnicus 1.02 | [2] 1.02 | Parabacteroides merdae 1.02 | Roseburia intestinalis 1.11 | Streptococcus salivarius 0.98

Clc1ccc(C(c2ccc(Cl)cc2)C(Cl)Cl)cc1
inactive: Coprococcus comes 1.01 | Escherichia coli ED1a 1.02 | Escherichia coli IAI1 0.984 | Eubacterium rectale 1.01 | [1] 1.07 | Lactobacillus gasseri 0.956 | Lactobacillus paracasei 0.994 | Odoribacter splanchnicus 0.951 | [2] 1.02 | Parabacteroides merdae 0.918 | Roseburia intestinalis 0.923 | Streptococcus salivarius 0.99

Oc1c(Br)cc(Br)cc1Br
inactive: Coprococcus comes 1.01 | Escherichia coli ED1a 0.945 | Escherichia coli IAI1 0.845 | Eubacterium rectale 1 | [1] 1.03 | Lactobacillus gasseri 1.13 | Lactobacillus paracasei 0.919 | Odoribacter splanchnicus 0.748 | [2] 0.934 | Parabacteroides merdae 0.991 | Roseburia intestinalis 1.08 | Streptococcus salivarius 0.959

Source: the supplement of paper PMC12669032
